# An excerpt weighted towards active compounds, which were near 2.1% of everything screened.
# Ba/F3 V617F tox: reduced viability of JAK2V617F-dependent Ba/F3 cells, primary screen, JAK2V617F inhibitor project, cell-based, Ba/F3 EpoR-JAK2V617F, luminescence. AID 1446, 2008. inhibition, % at 5.6 µM. actives 1.1% (n = 220,000). ATP luminescence;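 active = inhibition above the campaign mean plus 3 SD over all tested compounds, cut at about 24% in these data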;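 also: cytokine-independent growth of Ba/F3 cells driven by EpoR plus mutant JAK2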
# aSyn 5UTR inh: MLPCN primary screen, SNCA 5' untranslated region; actives 0.82% (n = 300,000); alpha-synuclein 5'UTR reporter, inhibitor activity; inhibition, % (tested at 7.5 µM); AID 1813, 2009; in the data active = inhibition above about 60%; inconclusive = no clear call, values can overlap the other calls;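 also: H4 neuroglioblastoma cells stably carrying SNCA 5'UTR luciferase fusion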
# IEC-6 tox-1: cytotoxicity in IEC-6 intestinal epithelial cells, primary screen, cytotoxicity control for KLF5 inhibitor project, cell-based, luminescence. actives 0.78% (n = 290,000). inhibition, % at 5 µM. AID 1825, 2009. IEC-6 cytotoxicity, luminescence viability
# APP transl inh: inhibitors of APP translation via 5'UTR reporter, primary screen, APP 5'UTR luciferase, SH-SY5Y cells. actives 0.82% (n = 190,000). SH-SY5Y APP 5'UTR-luciferase reporter, luminescence. inhibition, % at 2 µM;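 active = inhibition above a set limit, derived from the sample mean plus 3 SD, cut at about 45% in these data; inconclusive = one replicate passes the limit while the other fails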
# BaF3 tox: parental Ba/F3 cell viability inhibition, counter-screen for JAK2V617F inhibitor project, murine pro-B, CellTiter-Glo luminescence. inhibition, % at 5.6 µM. CellTiter-Glo ATP luminescence. AID 1486, 2009. actives 1.1% (n = 220,000);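 active = inhibition above a per-campaign cutoff, the mean inhibition of all tested compounds plus 3 SD, cut at about 27% in these data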
# KLF5 inh: KLF5 expression inhibitors, primary screen, DLD-1 cells, luminescence; inhibition, % at 5 µM; AID 1700, 2009; DLD-1 KLF5 promoter-luciferase reporter; actives 0.23% (n = 290,000);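 active = inhibition above a per-plate limit of that plate's mean compound inhibition plus 3 SD, cut at about 60% in these data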;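 also: higher means less KLF5 promoter-driven luciferase light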
# BaF3 parental 2: parental Ba/F3 cell viability inhibition, counter-screen for JAK2V617F inhibitor project, murine pro-B, CellTiter-Glo luminescence | shares compounds with Ba/F3 V617F tox | cells kept alive by added IL-3 | inhibition, % at 5.6 µM | actives 31% (n = 580);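 active = cell growth inhibition above the hit limit set in the earlier mutant JAK2 cell screen, cut at about 27% in these data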
# JAK2V617F conf: viability loss in Ba/F3 EpoR-JAK2V617F cells, confirmation, JAK2V617F inhibitor project, cell-based, luminescence, triplicate; shares compounds with Ba/F3 V617F tox; CellTiter-Glo luminescence; inhibition, % at 5.6 µM; actives 66% (n = 580); AID 1521, 2009;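 active = mean inhibition above the hit cutoff derived in the earlier primary screen, cut at about 25% in these data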;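 also: higher means lower luminescence from reduced cell ATP and viability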
# KLF5 confirm: KLF5 expression inhibitors, confirmation, DLD-1 cells, luminescence. shares compounds with KLF5 inh. DLD-1 KLF5 promoter firefly luciferase reporter. inhibition, % at 4 µM. actives 79% (n = 610). AID 1834, 2009;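 active = inhibition above a set limit taken from the earlier primary screen, cut at about 63% in these data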
# IEC-6 tox-2: cytotoxicity in rat IEC-6 cells, cytotoxicity control for KLF5 inhibitor project, cell-based, luminescence, triplicate; shares compounds with KLF5 inh; IEC-6 rat intestinal cells, viability luminescence; inhibition, % at 4 µM; actives 56% (n = 610); AID 1905, 2009; in the data active = inhibition above about 23%;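 also: cells exposed to compounds for 48 hours before viability read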
# IEC-6 tox confirm: cytotoxic compounds in IEC-6 epithelial cells, confirmation, cytotoxicity control, cell-based, luminescence | shares compounds with IEC-6 tox-1 | IEC-6 rat intestinal epithelial viability | inhibition, % at 5 µM | actives 63% (n = 1,900)
# Numbers stand for hits; – = inactive; ? = inconclusive; · = not tested or not shown. Rule as the data show it, unless noted: active = inhibition above about 22%; inactive = the rest.
SMILES,Ba/F3 V617F tox,aSyn 5UTR inh,IEC-6 tox-1,APP transl inh,BaF3 tox,KLF5 inh,BaF3 parental 2,JAK2V617F conf,others
CCOC(=O)C1=C(CN2CCN(C(=O)c3ccco3)CC2)NC(=O)NC1c1ccc(F)cc1 (centres undefined),·,–,–,·,·,–,·,·,
CC(=O)Nc1ccc(N/C(=N\S(=O)(=O)c2ccccc2)c2ccccc2)cc1,·,–,–,·,·,–,·,·,
Cc1cccc(N(C)S(=O)(=O)c2c(C)[nH]c(C)c2C(=O)N2CCCC2)c1,·,–,–,·,·,–,·,·,
Cc1cccc(NC(=O)CSc2nnc(CNC(=O)c3cccs3)o2)c1C,–,–,–,–,–,–,·,·,
COc1ccc(C(=O)Nc2ccc(N3CCN(C(=O)c4ccccc4)CC3)cc2)cc1[N+](=O)[O-],–,–,–,–,–,–,·,·,
Cc1nn2c(NCc3ccccn3)cc(C(C)C)nc2c1-c1ccccc1,–,–,–,·,–,–,·,·,
COc1ccc(N(C(=O)CCl)C(C(=O)NCCc2ccccc2)c2cccs2)cc1Cl (centres undefined),101,–,78,–,–,–,–,99,IEC-6 tox confirm=42
O=C(N/N=C/c1ccccc1Cl)c1[nH]c2ccc(Br)cc2c1-c1ccccc1,47,71,56,96,–,–,88,100,IEC-6 tox confirm=70
O=C1N(c2ccccc2)C[C@@H]2C[C@@H](c3cc4ccccc4o3)N3CCC[C@@]123,101,–,38,95,–,–,107,99,IEC-6 tox confirm=97
Cc1ccc(-c2noc(CCC(=O)NCC3CCCO3)n2)cc1 (centres undefined),–,–,–,–,–,–,·,·,
CCc1ccc(/C=N/NC(=O)c2cc(C3CC3)nc3ccccc23)s1,42,–,34,–,–,–,63,95,IEC-6 tox confirm=54
COc1ccc(-c2cc3nc(C)n(N)c(=O)c3s2)cc1,41,115,–,·,–,96,56,40,KLF5 confirm=109;IEC-6 tox-2=36
CC(=O)Nc1ccc(-c2ccc(NC(C)=O)cc2)cc1,–,–,–,–,–,–,·,·,
O=[N+]([O-])c1ccc(-c2ccc(/C=N/Nc3nc(N4CCCC4)nc(N4CCCC4)n3)o2)cc1,–,–,–,–,–,–,·,·,
COc1ccc(/C=C/C(=O)c2cc(F)ccc2OC(=O)c2ccccc2C)cc1OC,38.6,82.1,88.5,96.7,–,67.7,28.8,97.3,
CCOc1ccc(NC2=NC(C)(C)N=C(N)N2)cc1,41,–,–,–,–,–,83,93,
O=C(CCl)N=c1sccn1Cc1cccc2ccccc12,102,–,92,–,–,–,–,99,IEC-6 tox confirm=–
Cc1ccc(CNC(=O)c2cc3c(=O)n4ccccc4nc3n(Cc3ccco3)c2=N)cc1,·,–,·,·,·,·,·,·,
O=C1N=C(N2CCOCC2)S/C1=C/c1ccc(-c2ccc(F)cc2)o1,–,–,–,–,–,–,·,·,
CCCn1c(CC)nc([N+](=O)[O-])c1S(=O)(=O)c1ccccc1,49.1,–,–,–,–,–,–,69.7,
CCc1nnc(N/N=C/c2ccccc2Cl)n1N,25,–,100,–,–,–,–,–,IEC-6 tox confirm=–
CCC(=O)N1CCN(c2ccc(NC(=O)c3ccc([N+](=O)[O-])o3)cc2)CC1,34,?,97,48,–,–,45,95,IEC-6 tox confirm=51
C=CCC1(NCc2ccco2)CCN(CC)CC1,–,–,–,–,–,–,·,·,
Cc1nn2c(NCc3ccccn3)c3c(nc2c1-c1ccccc1)CCC3,48,–,95,·,–,–,–,59,IEC-6 tox confirm=–
NC(=O)c1cc2c3ccccc3ccn2c1-c1ccccc1,70,113,38,·,–,–,63,95,IEC-6 tox confirm=61
SMILES,Ba/F3 V617F tox,aSyn 5UTR inh,IEC-6 tox-1,APP transl inh,BaF3 tox,KLF5 inh,BaF3 parental 2,JAK2V617F conf,others
CC(=O)c1ccc(Nc2nc(=O)c3cccnc3s2)cc1,–,–,–,–,–,–,·,·,
CCN(CC)S(=O)(=O)c1ccc(N/N=C/c2ccc(O)cc2O)nc1,50,90,–,81,–,72,83,93,KLF5 confirm=81;IEC-6 tox-2=–
Cc1cccc(-n2c(Cc3cc(=O)[nH]c(=O)[nH]3)nnc2SCC(=O)N2CCc3ccccc32)c1,·,–,–,·,·,–,·,·,
COC(=O)C1=C(NC(=O)c2ccc(C)cc2)CCS1,–,–,–,–,–,–,·,·,
COc1cc(C)c(C(C)C)cc1S(=O)(=O)n1cnc(C)c1,63,64,36,–,–,–,61,92,IEC-6 tox confirm=51
Cc1c(NC(=O)COC(=O)c2cc(-c3ccc(-c4ccccc4)cc3)nc3ccccc23)c(=O)n(-c2ccccc2)n1C,30.1,–,–,–,–,–,58.9,72.0,
CC(=O)CSc1ccc(-c2nc3ccccc3[nH]2)cn1,·,–,–,·,·,–,·,·,
CCN1C/C(=C/c2ccc(OC)c(O)c2)C(=O)/C(=C/c2ccc(OC)c(O)c2)C1,52,116,32,88,–,–,–,98,IEC-6 tox confirm=42
COc1ccc(OC)c2c1C(=O)C(Cl)=C(Cl)C2=O,66,–,86,·,–,–,84,92,IEC-6 tox confirm=63
CCc1ccccc1NC(=S)N(Cc1cccc(C)c1)c1cccnc1,–,–,–,–,–,–,·,·,
Nc1nc(CCl)nc(N(c2ccccc2)c2ccccc2)n1,97,–,90,·,–,–,–,99,IEC-6 tox confirm=–
C=C(C)COc1ccc(-c2n[nH]c(C)c2Oc2ccccc2OC)c(O)c1,–,–,–,–,–,–,·,·,
Cc1cccc(-n2c(=O)c3ccccc3n3c(=S)[nH]nc23)c1C,·,–,–,·,·,–,·,·,
CCOc1ccccc1/C=N/Nc1ccc(Cl)nn1,·,–,–,·,·,–,·,·,
CCOC(=S)SCC(=O)Nc1nc(-c2ccc(Br)cc2)cs1,26.9,69.9,–,–,–,–,71.3,98.5,
CCOC(=O)C1(CCc2ccccc2)CCN(C(=O)C2CCOCC2)CC1,–,–,–,–,–,–,·,·,
Nc1ccc2c(c1)C(=O)C(=O)c1ccccc1-2,43.6,129.7,–,87.7,–,–,107.2,98.9,
Cc1cc2c(cc(C(=O)OCC(=O)NCc3cccs3)n2C(C)C)o1,37,–,77,75,–,–,41,90,IEC-6 tox confirm=55

# Compound activity from PubChem BioAssay.
